High-throughput results from PubChem.
HT1080 IDH1KD tx: toxicity to HT-1080 IDH1 knockdown cells (counter line); actives 2% (n = 360,000); Potency, µM (highest dose often 46.1 µM), actives largely listed as cytotoxic; AID 686971; HT-1080 IDH1 knockdown viability, ATP luminescence, 48 h
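CellTiter-Glo luminescence after 48 h compound exposure at 37 degrees C of IDH1-knockdown HT-1080 cells in 5% FBS RPMI. %Activity scaled between DMSO wells and cell-free media wells, with curves fitted and assigned curve classes.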
12-LOX inh: ALOX12 (human) lipoxygenase inhibition. P18054. actives 1.1% (n = 580,000). Potency, µM (highest dose often 108 µM), actives largely listed as inhibitors. purified 12hLO, xylenol orange hydroperoxide absorbance
Target sequence (P18054 whole entry, looked up): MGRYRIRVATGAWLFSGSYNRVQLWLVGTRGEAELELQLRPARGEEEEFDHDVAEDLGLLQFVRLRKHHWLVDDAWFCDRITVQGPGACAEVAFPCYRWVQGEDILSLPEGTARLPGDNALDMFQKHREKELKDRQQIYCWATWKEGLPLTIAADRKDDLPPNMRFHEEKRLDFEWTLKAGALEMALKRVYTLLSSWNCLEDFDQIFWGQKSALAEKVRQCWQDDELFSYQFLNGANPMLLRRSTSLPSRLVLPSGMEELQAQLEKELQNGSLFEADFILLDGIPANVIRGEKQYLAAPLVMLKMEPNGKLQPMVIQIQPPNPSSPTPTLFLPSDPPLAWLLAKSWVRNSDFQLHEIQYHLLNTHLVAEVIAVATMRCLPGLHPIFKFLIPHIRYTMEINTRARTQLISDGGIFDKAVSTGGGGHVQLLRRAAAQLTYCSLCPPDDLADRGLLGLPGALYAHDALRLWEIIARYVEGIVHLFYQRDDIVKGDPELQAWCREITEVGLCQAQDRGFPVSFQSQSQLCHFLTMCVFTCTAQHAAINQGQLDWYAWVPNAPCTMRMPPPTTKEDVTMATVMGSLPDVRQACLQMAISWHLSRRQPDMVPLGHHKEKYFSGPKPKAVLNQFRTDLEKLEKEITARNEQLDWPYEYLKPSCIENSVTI
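Purified human 12hLO (150 nM final) in 25 mM Hepes, 0.01% Triton X-100, pH 7.0 was preincubated 15 min at room temperature with compound. Then 40 uM arachidonic acid was added, 30 min. Hydroperoxide was read by Fe-XO absorbance ratio 573/405 nm.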
HT1080NT lethal: kills 2HG-producing HT-1080-NT fibrosarcoma cells; HT-1080-NT fibrosarcoma viability, CellTiter-Glo ATP luminescence, 48 h; Potency, µM (highest dose often 46.1 µM), actives largely listed as cytotoxic; actives 1.6% (n = 360,000); AID 686970;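 further: NT is the 2HG producing partner of a matched IDH1 knockdown line; nearly all actives have a fitted effect of over 55% in size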
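750 cells/well, RPMI + 5% FBS; 2 h settle, compound pin-transfer, 48 h at 37 degrees C. CellTiter-Glo 10 min RT, luminescence. Normalized to DMSO and media-only wells.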
IL-1B inflam inh: blocks inflammasome-driven IL-1 beta release. THP-1 LPS/ATP IL-1B secretion, AlphaLISA, 16 h; hits give low values. activity change, % at 57.5 µM. actives 4.7% (n = 360,000). AID 743279; in the data active means activity change below about -50%; inconclusive means mostly about -30% to -49%
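Secreted IL-1B measured by AlphaLISA bead assay after 16 h compound exposure of THP-1 cells; compounds (final up to 57.5 uM) added 1 h before LPS (250 ng/mL) and ATP (1.25 mM) stimulation; lower signal means less secretion.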
TDP1 cell noCPT: qHTS for Inhibitors of human tyrosyl-DNA phosphodiesterase 1 (TDP1): qHTS in cells in absence of CPT. DT40 Tdp1-/- hTDP1 cells, no CPT, ATP luminescence, 48 h. Potency, µM (top dose mostly 46.2 µM), most hits filed as inhibitors. actives 15% (n = 420,000). AID 686978, 2013; further: nearly all actives have a fitted effect of over 55% in size
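Stably hTDP1-transfected Tdp1-null chicken DT40 cells were treated with library compounds minus camptothecin and grown for at least 48 hr at 37 °C, after which cellular ATP was quantified by luminescence.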
TDP1 cell CPT: growth inhibition of DT40 Tdp1-/-;hTDP1 cells with camptothecin (screen for TDP1 inhibitors); chicken DT40 Tdp1-/-;hTDP1 cells + 20 nM CPT, ATP luminescence, 48 h; actives 12% (n = 420,000); Potency, µM (highest dose often 46.2 µM), hits mostly inhibitors; AID 686979; further: nearly all actives have a fitted effect of over 55% in size
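Chicken DT40 Tdp1-/- cells stably complemented with human TDP1 were seeded at 400 cells/well in medium containing 20 nM camptothecin, exposed to pin-transferred compounds, and grown at 37 °C for at least 48 hr. Viability was read as ATP luminescence.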
A number is an active result; ! = not active in a repeat. This is one part of a sample in which hits are shown more often than they occur. Unless noted, the call rests on the fitted dose curve; in most records, active means well fitted curve in the direction sought with a large enough effect; inconclusive means small, poorly fitted or top-dose-only effect, or another doubt; inactive means no such curve, though single readings can be large; an effect the other way counts as inactive or inconclusive.

What do the screens show for `C=CCC[C@@H](Cc1ccc(F)cc1)C(=O)OC[C@@H](Cc1ccccc1)NC(=O)[C@H](CC=C)CC(=O)NCCO`?
HT1080 IDH1KD tx: inactive; 12-LOX inh: inactive; HT1080NT lethal: inactive; IL-1B inflam inh: inactive; TDP1 cell noCPT: 13µM; TDP1 cell CPT: 9.2µM

Results for COc1ccccc1NC(=O)C(C)OC(=O)/C=C/c1ccc2ccccc2n1 (stereo unspecified) ?
HT1080 IDH1KD tx: inactive; 12-LOX inh: inactive; HT1080NT lethal: inactive; IL-1B inflam inh: inactive; TDP1 cell noCPT: inconclusive; TDP1 cell CPT: 29.1µM

Results for Cc1ccc(C2(O)CCN(C(=O)Cc3c[nH]c(=O)[nH]c3=O)CC2)nc1 ?
12-LOX inh: inactive

How did Cc1oc(-c2ccccc2Cl)nc1CS(=O)(=O)CC(=O)NC(C)c1ccccc1 (stereo unspecified) do in these assays?
HT1080 IDH1KD tx: inactive; 12-LOX inh: inactive; HT1080NT lethal: inactive; IL-1B inflam inh: inactive; TDP1 cell noCPT: 23µM; TDP1 cell CPT: inconclusive

What do the screens show for `CCOC(=O)[C@H]1[C@H]2COc3ccc(Cl)cc3[C@@H]2N2C(=O)c3cc(F)c(F)cc3NC(=O)[C@@]12C`?
HT1080 IDH1KD tx: inconclusive; 12-LOX inh: inactive; HT1080NT lethal: inactive; IL-1B inflam inh: -72.0; TDP1 cell noCPT: 23.1µM; TDP1 cell CPT: inconclusive

How did CCN(CC)C(=O)COc1ccc(-c2nnc(N3CCCCC3)c3ccccc23)cc1 do in these assays?
HT1080 IDH1KD tx: inactive; 12-LOX inh: inactive; HT1080NT lethal: inactive; IL-1B inflam inh: inactive; TDP1 cell noCPT: inconclusive; TDP1 cell CPT: inactive

How did COc1ccccc1-c1nc(C#N)c(N2CC(C)CC(C)C2)o1 (stereo unspecified) do in these assays?
HT1080 IDH1KD tx: inactive; 12-LOX inh: inactive; HT1080NT lethal: inactive; IL-1B inflam inh: inactive; TDP1 cell noCPT: 18µM; TDP1 cell CPT: inconclusive

Results for CCC(C(=O)NCc1ccc(C)o1)n1nc(C)c2c(C)n(-c3ccccc3)nc2c1=O (stereo unspecified) ?
HT1080 IDH1KD tx: inactive; 12-LOX inh: inactive; HT1080NT lethal: inactive; IL-1B inflam inh: inactive; TDP1 cell noCPT: inactive; TDP1 cell CPT: inactive

How did Cc1oc(-c2ccccc2)nc1C(=O)Nc1ccccc1F do in these assays?
12-LOX inh: inactive

How did Cc1cc(=O)n2[nH]cc(-c3ccccc3)c2n1 do in these assays?
HT1080 IDH1KD tx: inactive; 12-LOX inh: inconclusive; HT1080NT lethal: inactive; IL-1B inflam inh: inactive; TDP1 cell noCPT: inconclusive; TDP1 cell CPT: inconclusive

Results for C=CCC[C@@H](CCCCC)OC(=O)/C=C/[C@H](O)[C@@H](O)C[C@H](O)CC=C ?
HT1080 IDH1KD tx: inactive; 12-LOX inh: inactive; HT1080NT lethal: inconclusive; IL-1B inflam inh: -54.8; TDP1 cell noCPT: inconclusive; TDP1 cell CPT: inconclusive

Results for FC(F)(F)c1ccccc1-n1ccnc1 ?
HT1080 IDH1KD tx: inactive; 12-LOX inh: inactive; HT1080NT lethal: inactive; IL-1B inflam inh: inactive; TDP1 cell noCPT: 16.4µM!; TDP1 cell CPT: inconclusive

What do the screens show for `O=[N+]([O-])c1ccc(/C=C/c2ccc([N+](=O)[O-])cc2)cc1`?
12-LOX inh: inactive

What do the screens show for `Cc1cc(C)cc(Nc2nc(NC3CCCC3)nc3c2cnn3-c2ccccc2)c1`?
12-LOX inh: inactive

What do the screens show for `CCOC(=O)c1ccc(NC(=S)NC(=O)c2cncc(Br)c2)cc1`?
HT1080 IDH1KD tx: inactive; 12-LOX inh: inactive; HT1080NT lethal: inactive; IL-1B inflam inh: inactive; TDP1 cell noCPT: inactive; TDP1 cell CPT: inactive

What do the screens show for `O=C(c1ccco1)N1CCN(Cc2cccc3ccccc23)CC1`?
HT1080 IDH1KD tx: inactive; 12-LOX inh: inconclusive; HT1080NT lethal: inactive; IL-1B inflam inh: inactive; TDP1 cell noCPT: inconclusive; TDP1 cell CPT: 8.2µM

What do the screens show for `CNc1nn(-c2cccc(Cl)c2)nc1N`?
HT1080 IDH1KD tx: inactive; 12-LOX inh: inactive; HT1080NT lethal: inactive; IL-1B inflam inh: inactive; TDP1 cell noCPT: 2.06µM; TDP1 cell CPT: inconclusive

How did CCc1noc(C)c1C(=O)Nc1nc(-c2cc(OC)ccc2OC)cs1 do in these assays?
HT1080 IDH1KD tx: inactive; 12-LOX inh: inactive; HT1080NT lethal: inactive; IL-1B inflam inh: inactive; TDP1 cell noCPT: 21µM; TDP1 cell CPT: inconclusive

How did CCC(COC)Oc1cc(NCc2ccccc2)c2ncn(C(C)C)c2c1 (stereo unspecified) do in these assays?
HT1080 IDH1KD tx: inconclusive; 12-LOX inh: inactive; HT1080NT lethal: inconclusive; IL-1B inflam inh: -90.3; TDP1 cell noCPT: 18.4µM; TDP1 cell CPT: 25.9µM

What do the screens show for `c1ccc2oc(CN3Cc4[nH]cnc4C[C@H]3c3nc(-c4cnccn4)no3)cc2c1`?
12-LOX inh: inactive

What do the screens show for `CCOCCCNC(=O)CS(=O)Cc1nc(-c2ccc(C)cc2)oc1C` (stereo unspecified)?
12-LOX inh: inactive

How did Cn1cc(S(=O)(=O)N2CCc3ccccc32)cc1C(=O)Nc1ccc(Cl)cc1 do in these assays?
HT1080 IDH1KD tx: inactive; 12-LOX inh: inactive; HT1080NT lethal: inactive; IL-1B inflam inh: inactive; TDP1 cell noCPT: 25.9µM; TDP1 cell CPT: 25.9µM

What do the screens show for `Cc1cc(C)n(-c2cc(N3CCN(S(=O)(=O)c4ccc5ccccc5c4)CC3)ccc2[N+](=O)[O-])n1`?
HT1080 IDH1KD tx: inactive; 12-LOX inh: inactive; HT1080NT lethal: inactive; IL-1B inflam inh: inactive; TDP1 cell noCPT: 9.2µM; TDP1 cell CPT: inconclusive

What do the screens show for `CC(C)NC(=O)C1CCN(C(=O)C(C)(C)C)CC1`?
12-LOX inh: inactive

What do the screens show for `Cn1nccc1-c1ccc2ncn(Cc3ccccc3)c(=O)c2n1`?
12-LOX inh: inactive

What do the screens show for `O=C1CCN(S(=O)(=O)c2ccccc2)CCCN(Cc2ccncc2F)CCN1`?
12-LOX inh: inactive

Results for Cc1ccc(CN(Cc2ccco2)C(=O)COc2ccccc2C)cc1 ?
12-LOX inh: inactive; TDP1 cell noCPT: 16µM; TDP1 cell CPT: 21µM

Results for Cc1cccc(CC(=O)N2CCCC(c3nn(C)c(=O)n3Cc3ccccc3)C2)c1 (stereo unspecified) ?
12-LOX inh: inactive

What do the screens show for `O=C(CSc1ccccc1)NCc1ccc2c(c1)CCN2C(=O)c1ccc(F)cc1`?
12-LOX inh: inactive; TDP1 cell noCPT: inactive; TDP1 cell CPT: inactive

How did CCCCC(=O)NNC(=O)c1c(O)c2ccccc2[nH]c1=O do in these assays?
HT1080 IDH1KD tx: inactive; 12-LOX inh: inactive; HT1080NT lethal: inactive; IL-1B inflam inh: inactive; TDP1 cell noCPT: inconclusive; TDP1 cell CPT: inactive
